Measured values published in PubChem BioAssay AID1259240 (Keith Lab, Institute of Cancer Science, University of …, 2017).
Values without a mark were called inactive. The source made the active and inactive calls. Rule as the data show it: active = fold change mostly below about -2 (no sharp cut-off); inactive = mostly above about -1.8.

Test: TERT promoter activity modulators, primary screen, cell-based, luciferase reporter, human (AID 1259240)
Conditions: A2780 TERT promoter luciferase reporter, 16 h; at 20 µM, fold versus average of vehicle-only wells

Compared with `O=C(CCSc1nc(-c2ccc3c(c2)OCO3)cc(C(F)(F)F)n1)N1CCCCC1`, `O=c1c(O)c(-c2ccc3c(c2)OCO3)oc2ccccc12` is higher in fold change: -1.15 for the first, 1 for the second.

First: CCOC(=O)C1CCCN(c2c(NCC3COc4ccccc4O3)c(=O)c2=O)C1 (stereo not given)
Second: CCOC(=O)C1CCCN(c2c(N3CC(C)CC(C)C3)c(=O)c2=O)C1 (stereo not given)
The fold change of the first is higher: 1.35 for the first, -1.11 for the second.

First: COc1ccc(OC)c(S(=O)(=O)c2cc3cc(OC)ccc3oc2=O)c1
Second: COc1ccc(-c2nc3s/c(=C\c4cc(OC)c(OC)c(OC)c4)c(=O)n3n2)cc1OC
The fold change of the first is lower: -1.77 for the first, 1.65 for the second.

First: c1ccc(COc2ccc(Oc3nc(N4CCOCC4)nc(N4CCOCC4)n3)nn2)cc1
Second: O=C(CCC(=O)NC1CCCC1)NNc1nc2ccccc2c2nc(-c3ccccc3)nn12
The fold change of the first is higher: -1.03 for the first, -1.47 for the second.

Compared with `Cc1cc(C)c2c(=O)n(CC(=O)N3CCCC3)sc2n1`, `Cc1cc(C(=O)N2CCC(C)CC2)on1` is higher in fold change: 1.19 for the first, 1.62 for the second.

First: COc1cccc(/C=c2\sc3nc(-c4ccco4)nn3c2=O)c1OC
Second: COc1ccc(N2CN=c3s/c(=C4\C(=O)N(C)c5ccccc54)c(=O)n3C2)cc1
The fold change of the first is higher: 1.43 for the first, -1.56 for the second.

First: CCOc1cc2c(cc1OCC)C(c1ccc(Cl)c(Cl)c1)CC(=O)N2 (stereo not given)
Second: CCOC(=O)c1nn(-c2ccc(Cl)cc2)c(=O)c2c(NC(=O)C3CC3)scc12
The fold change of the first is higher: 1.29 for the first, -1.1 for the second.

First: Cc1ccc(-c2cc(N)n(S(=O)(=O)c3cccc4nsnc34)n2)cc1
Second: O=C(Nc1ccc(C(F)(F)F)cc1)C1CCCN1S(=O)(=O)c1cccc2nsnc12 (stereo not given)
The fold change of the first is lower: -1.42 for the first, -1.19 for the second.

First: O=C(CC(=O)Nc1ccc(F)cc1F)Nc1ccc2nc3n(c(=O)c2c1)CCCCC3
Second: O=C(O)CCC(=O)N1CCc2cc(S(=O)(=O)N3CCc4ccccc4C3)ccc21
The fold change of the first is lower: -1.32 for the first, 1.93 for the second.

First: CCCCCNC(=O)c1ccc(NC2=NC3CS(=O)(=O)CC3S2)cc1 (stereo not given)
Second: CC(C)OCCCNC(=O)Cc1ccc(NC2=NC3CS(=O)(=O)CC3S2)cc1 (stereo not given)
The fold change of the first is higher: 1.22 for the first, -1.17 for the second.

First: N#Cc1cn(CC(=O)NCCc2c[nH]c3ccccc23)c2ccccc12
Second: Cc1cc(NC(=O)CSc2nnc(Cn3c(=O)sc4ccccc43)n2-c2ccccc2)no1
The fold change of the first is lower: -1.14 for the first, 1.22 for the second.

First: Cc1ccc(-c2csc3ncnc(NCCC(=O)O)c23)cc1
Second: OCCn1c(-c2ccc(Br)cc2)cn2c3ccccc3nc12
The fold change of the first is higher: 1.18 for the first, -1.06 for the second.

Going from `COc1ccc2cc3c(N)nn(C(=O)CCS(=O)(=O)c4ccccc4)c3nc2c1` to `CN(CC(=O)NCc1cccs1)S(=O)(=O)c1ccc2c(c1)n(C)c(=O)c(=O)n2C`, the fold change rises from -1.33 to 1.51.

Going from `CN(C)CCCN1C(=O)CSC1c1ccccc1` (stereo not given) to `COCCCN1CN=C(Nc2nc(C)c3ccc(C)cc3n2)NC1`, the fold change falls from -1.42 to -1.94.

Going from `CC(C)C(NS(=O)(=O)c1ccc2c(c1)oc(=O)n2C)C(=O)NCc1cccs1` (stereo not given) to `CSc1cccc(NC(=O)C2CCN(S(=O)(=O)c3ccc4c(c3)oc(=O)n4C)CC2)c1`, the fold change falls from -1.35 to -1.36.

First: CCOC(=O)c1sc(NC(=O)c2cc(C)no2)c(C(=O)OCC)c1C
Second: O=C(NCc1cccnc1)c1cccc(NC2=NC3CS(=O)(=O)CC3S2)c1 (stereo not given)
The fold change of the first is higher: 1.26 for the first, -1.24 for the second.

First: Cn1c(=O)c(=O)n(C)c2cc(S(=O)(=O)N3CCCC3C(=O)NC3CCCCC3)ccc21 (stereo not given)
Second: Cc1cc2c(c(=O)[nH]1)C(=O)O/C2=C\c1cc([N+](=O)[O-])ccc1O
The fold change of the first is higher: 1.05 for the first, -1.57 for the second.

In the case of `Cc1nc2ncccn2c1-c1csc(Nc2ccc(Cl)cc2)n1`, the fold change is reported as -2.31 (active).
With `CC(C)C(C(=O)O)N1C(=O)/C(=C/c2cccs2)SC1=S` (stereo not given) the fold change was -3.32 (active).
For `CCC(=O)OCCNc1cc(N2CCCC2)c2noc3c2c1C(=O)c1ccccc1-3`, the fold change was 2.08 (active).
With `CC(C)C(NC(=O)CN1C(=O)c2ccccc2S1(=O)=O)C(C)C` the fold change was -2.34 (active).
For `Cc1cc(C)cc(N(CC(=O)NCc2cccs2)S(=O)(=O)c2c(C)[nH]c(=O)[nH]c2=O)c1`, the fold change was -2.11 (active).

With `Cc1ccc(C2C3=C(CC(C)(C)CC3=O)Nc3ncnn32)cc1` (stereo not given) the outcome was “inactive”.
